Calls of active or inactive are those of the source. How the source made its calls: active means hit-call score of the fitted dose curve at least 0.9, where 1 is the maximum; inactive means score below 0.9.
Key:
[1] = read-out: Interferon-inducible T-cell alpha chemoattractant (ITAC), CXCL11 (gene 6373); experiment: BSK_hDFCGF_ITAC: BioMAP Diversity Plus: hDFCGF Assay for Interferon-inducible T-cell alpha chemoattractant (ITAC) Biomarker Activity (AID 2284251); conditions: primary human foreskin fibroblasts
Procedure, shortened: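 Fibroblasts (human foreskin, primary) are treated with chemical, cultured 24 h, then assayed for I-TAC by ELISA. Overt toxicity is checked in parallel cultures by sulforhodamine B staining of total protein at the same time point.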

[2] = read-out: Plasminogen activator inhibitor-1 (PAI1), SERPINE1 (gene 5054); experiment: BSK_KF3CT_PAI1: BioMAP Diversity Plus: KF3CT Assay for Plasminogen activator inhibitor-1 (PAI1) Biomarker Activity (AID 2284252); conditions: primary human keratinocytes with fibroblasts
Procedure, shortened: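 Human keratinocyte/foreskin fibroblast co-culture dosed for 24 h; PAI-1 measured by ELISA, fitted in positive direction against DMSO baseline. Parallel SRB total-protein staining (0.1% SRB, 560 nm) assesses overt cytotoxicity.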

[3] = read-out: Intercellular Adhesion Molecule 1 (ICAM1), ICAM1 (gene 3383); experiment: BSK_BE3C_ICAM1: BioMAP Diversity Plus: BE3C Assay for Intercellular Adhesion Molecule 1 (ICAM1) Biomarker Activity (AID 2284278); conditions: primary human bronchial epithelial cells;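 further: cell-surface ICAM-1 protein level quantified by ELISA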
Procedure, shortened: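 Primary human bronchial epithelial cells in BE3C system, 24 h after chemical dosing; cell-surface ICAM-1 measured by ELISA relative to DMSO. Parallel SRB staining (0.1% SRB after 10% TCA fixation, read at 560 nm) assessed cytotoxicity.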

[4] = read-out: Interferon-inducible T-cell alpha chemoattractant (ITAC), CXCL11 (gene 6373); experiment: BSK_BE3C_ITAC: BioMAP Diversity Plus: BE3C Assay for Interferon-inducible T-cell alpha chemoattractant (ITAC) Biomarker Activity (AID 2284279); conditions: primary human bronchial epithelial cells
Procedure, shortened: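 ELISA read-out of I-TAC after 24 h chemical dosing of human lung primary bronchial epithelial cells; gain-of-signal fit vs DMSO baseline. Parallel SRB total-protein staining (0.1% SRB, 10% TCA fixation, 560 nm) assessed cytotoxicity.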

[5] = read-out: Interleukin-8 (IL8), CXCL8 (gene 3576); experiment: BSK_BE3C_IL8: BioMAP Diversity Plus: BE3C Assay for Interleukin-8 (IL8) Biomarker Activity (AID 2284280); conditions: primary human bronchial epithelial cells
Procedure, shortened: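 IL-8 signal gain, normalised to DMSO vehicle, was scored after a 24 h chemical exposure of primary human bronchial epithelial cells, with detection by ELISA.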

[6] = read-out: Epidermal growth factor receptor (EGFR), EGFR (gene 1956); experiment: BSK_BE3C_EGFR: BioMAP Diversity Plus: BE3C Assay for Epidermal growth factor receptor (EGFR) Biomarker Activity (AID 2284281); conditions: primary human bronchial epithelial cells
Procedure, shortened: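 Compound is added to human bronchial epithelial cells, cells incubate 24 h, then EGFR is detected by ELISA. Values reflect positive-direction fitting relative to DMSO.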

KRT18 (gene 3875) = experiment: BSK_BE3C_Keratin818: BioMAP Diversity Plus: BE3C Assay for Keratin 818 Biomarker Activity (AID 2284282); conditions: primary human bronchial epithelial cells
Procedure, shortened: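 Primary human bronchial epithelial cells treated 24 h; Keratin 8/18 quantified by ELISA, fit relative to DMSO. Cytotoxicity tracked in parallel cultures by sulforhodamine B total-protein staining.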

[7] = read-out: Matrix Metallopeptidase 9 (MMP9), MMP9 (gene 4318); experiment: BSK_BE3C_MMP9: BioMAP Diversity Plus: BE3C Assay for Matrix Metallopeptidase 9 (MMP9) Biomarker Activity (AID 2284283); conditions: primary human bronchial epithelial cells
Procedure, shortened: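 ELISA read-out of MMP-9 after 24 h compound exposure of human lung bronchial epithelial primary cells (BE3C). Fit in gain direction vs DMSO negative control; total protein by SRB in parallel cultures flagged overt cytotoxicity.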

[8] = read-out: Plasminogen activator inhibitor-1 (PAI1), SERPINE1 (gene 5054); experiment: BSK_CASM3C_PAI1: BioMAP Diversity Plus: CASM3C Assay for Plasminogen activator inhibitor-1 (PAI1) Biomarker Activity (AID 2284284); conditions: primary human coronary artery smooth muscle cells;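 further: PAI-1 protein level measured by ELISA 24 h after dosing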
[9] = read-out: Intercellular Adhesion Molecule 1 (ICAM1), ICAM1 (gene 3383); experiment: BSK_hDFCGF_ICAM1: BioMAP Diversity Plus: hDFCGF Assay for Intercellular Adhesion Molecule 1 (ICAM1) Biomarker Activity (AID 2284287); conditions: primary human foreskin fibroblasts
Procedure, shortened: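 Primary human foreskin fibroblasts (hDFCGF system) dosed with chemical; ICAM-1 quantified by ELISA at 24 h relative to DMSO. Parallel SRB total-protein staining to assess overt cytotoxicity.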

[10] = read-out: TIMP metallopeptidase inhibitor 2 (TIMP2), TIMP2 (gene 7077); experiment: BSK_hDFCGF_TIMP2: BioMAP Diversity Plus: hDFCGF Assay for TIMP metallopeptidase inhibitor 2 (TIMP2) Biomarker Activity (AID 2284289); conditions: primary human foreskin fibroblasts
Procedure, shortened: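 Primary human foreskin fibroblasts in the hDFCGF system, dosed for 24 h; TIMP-2 level measured by ELISA, fitted in the positive direction against DMSO; cytotoxicity checked in parallel by sulforhodamine B total protein staining.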

[11] = read-out: Thrombomodulin, THBD (gene 7056); experiment: BSK_LPS_Thrombomodulin: BioMAP Diversity Plus: LPS Assay for Thrombomodulin Biomarker Activity (AID 2284296); conditions: primary human HUVEC with PBMC
Procedure, shortened: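 Human umbilical vein endothelial cells co-cultured with PBMC and stimulated with LPS; cell-surface thrombomodulin measured by ELISA 24 hours after compound. Gain or loss versus DMSO; cytotoxicity checked by SRB staining in parallel cultures.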

[12] = read-out: Plasminogen activator inhibitor-1 (PAI1), SERPINE1 (gene 5054); experiment: BSK_MyoF_PAI1: BioMAP Diversity Plus: MyoF Assay for Plasminogen activator inhibitor-1 (PAI1) Biomarker Activity (AID 2284256); conditions: primary human lung fibroblasts
Procedure, shortened: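 MyoF lung fibroblasts, human primary; compound 24 h; PAI-1 ELISA; positive-direction fit vs DMSO baseline; parallel SRB total-protein staining for cytotoxicity.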

[13] = read-out: Interleukin-8 (IL8), CXCL8 (gene 3576); experiment: BSK_MyoF_IL8: BioMAP Diversity Plus: MyoF Assay for Interleukin-8 (IL8) Biomarker Activity (AID 2284261); conditions: primary human lung fibroblasts
Procedure, shortened: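 Lung fibroblasts (human primary) → chemical exposure → 24 h → IL-8 measured by ELISA. Signal increase scored versus DMSO control.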

Decorin, DCN (gene 1634) = experiment: BSK_MyoF_Decorin: BioMAP Diversity Plus: MyoF Assay for Decorin Biomarker Activity (AID 2284265); conditions: primary human lung fibroblasts
Procedure, shortened: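 ELISA readout of decorin, 24 h post-dosing; primary human lung fibroblast (MyoF) culture; gain-of-signal fit vs DMSO baseline.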

[14] = BSK_MyoF_SRB: Viability Assessment in the BioMAP Diversity Plus: MyoF Assay (AID 2284267); conditions: primary human lung fibroblasts;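 further: total protein by SRB absorbance in parallel cultures as cytotoxicity measure; cells assessed 24 h after compound addition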
Procedure, shortened: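 Human lung fibroblasts, 24 h after chemical dosing; total protein measured by 0.1% sulforhodamine B staining after 10% TCA fixation, read at 560 nm, fitted relative to DMSO baseline.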

[15] = read-out: Matrix Metallopeptidase 1 (MMP1), MMP1 (gene 4312); experiment: BSK_MyoF_MMP1: BioMAP Diversity Plus: MyoF Assay for Matrix Metallopeptidase 1 (MMP1) Biomarker Activity (AID 2284268); conditions: primary human lung fibroblasts
Procedure, shortened: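 Cells: human lung fibroblasts. Exposure: 24 h chemical dosing. Detection: ELISA for MMP1. Analysis: upward fitting against DMSO negative control.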

[16] = read-out: TIMP metallopeptidase inhibitor 1 (TIMP1), TIMP1 (gene 7076); experiment: BSK_MyoF_TIMP1: BioMAP Diversity Plus: MyoF Assay for TIMP metallopeptidase inhibitor 1 (TIMP1) Biomarker Activity (AID 2284269); conditions: primary human lung fibroblasts
Procedure, shortened: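 ELISA read-out of TIMP-1 from primary human lung fibroblast cultures 24 h after compound dosing; gain of signal relative to DMSO vehicle baseline defines activity.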

Measured: AC50

COc1cc(C=O)ccc1OC(=O)C(C)C
inactive: [1] | [2] | [3] | [4] | [5] | [6] | KRT18 (gene 3875) | [7] | [8] | [9] | [10] | [11]

NCCNCCN
inactive: [1] | [2] | [3] | [4] | [5] | [6] | KRT18 (gene 3875) | [7] | [8] | [9] | [10] | [11]

c1ccc2c(c1)c1cccc3ccc4cccc2c4c31
inactive: [13] | Decorin, DCN (gene 1634) | [14] | [15] | [16]
active: [12] 0.016 µM

CCCCC/C=C/C=C/C=O
active: [12] 29.4 µM | Decorin, DCN (gene 1634) 20 µM | [14] 32 µM | [16] 34.2 µM
inactive: [13] | [15]

C#C[C@]1(O)CC[C@H]2[C@@H]3CCC4=Cc5oncc5C[C@]4(C)[C@H]3CC[C@@]21C
inactive: [13] | Decorin, DCN (gene 1634) | [14] | [15]
active: [12] 3.97 µM | [16] 35.8 µM

CC(C)(COC(=O)c1ccccc1)COC(=O)c1ccccc1
inactive: [12] | [13] | Decorin, DCN (gene 1634) | [14] | [15] | [16]

C=C(C)C(=O)O[C@H]1C[C@@H]2CC[C@@]1(C)C2(C)C
inactive: [13] | [15]
active: [12] 29.5 µM | Decorin, DCN (gene 1634) 31.7 µM | [14] 34.8 µM | [16] 32.3 µM

O=[N+]([O-])c1cc(C(F)(F)F)ccc1Cl
inactive: [13] | Decorin, DCN (gene 1634) | [14] | [15] | [16]
active: [12] 0.11 µM

CCn1c2ccccc2c2cc(N)ccc21
inactive: [12] | [13] | Decorin, DCN (gene 1634) | [14] | [15] | [16]

O=C(O)c1cn(C2CC2)c2cc(N3CCNCC3)c(F)cc2c1=O
inactive: [12] | [13] | Decorin, DCN (gene 1634) | [14] | [15] | [16]

COC(=O)c1ccc(C)cc1
inactive: [12] | [13] | Decorin, DCN (gene 1634) | [14] | [15] | [16]

O=C1OC2(c3cc(Br)c(O)c(Br)c3Oc3c2cc(Br)c(O)c3Br)c2c(Cl)c(Cl)c(Cl)c(Cl)c21
active: [12] 4.56 µM | [13] 20 µM | Decorin, DCN (gene 1634) 13.2 µM | [14] 9.73 µM | [16] 8.64 µM
inactive: [15]

CCCCCCCCCC=O
inactive: [13] | Decorin, DCN (gene 1634) | [14] | [15] | [16]
active: [12] 0.016 µM

Reference: PubChem BioAssay (EPA / NIEHS)
